Compounds with a hit are over-represented: about 5.2% of the library has one in this group of screens.
Tau ThT inhib: tau fibrillization inhibition (ThT binding); recombinant tau K18 P301L, heparin-induced fibrillization, ThT fluorescence; actives 2.1% (n = 270,000); Potency, µM (doses to about 57.4 µM), for inactives: at the top dose activity, negative = inhibition, actives largely listed as inhibitors; P10636; further: potency means the concentration at half of the fitted maximal effect; nearly all actives have a fitted effect of over 55% in size
Target sequence (P10636 561-689 P618L limits assumed): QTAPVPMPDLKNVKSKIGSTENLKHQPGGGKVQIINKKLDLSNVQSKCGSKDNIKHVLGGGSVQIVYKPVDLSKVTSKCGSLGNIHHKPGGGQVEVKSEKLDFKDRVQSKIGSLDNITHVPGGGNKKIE
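K18 P301L tau (15 uM + 0.24 uM Alexa 594-tagged), heparin 20 uM, NaOAc pH 7, 6 h 37 C; ThT 30 uM, 1 h RT, ex 450/em 510 nm.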
Tau fluor counter: counter-screen for tau fibril formation inhibitors; actives 0.93% (n = 280,000); Potency, µM (doses to about 57.7 µM), inactives show at the highest dose activity change, negative = decrease; AID 1463; tau K18 P301L Alexa594 fluorescence, heparin fibrillization; further: potency means the concentration at half of the fitted maximal effect; nearly all actives have a fitted effect of over 55% in size
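Human tau K18 P301L (15 uM unlabeled, 0.24 uM Alexa 594-labeled) in 100 mM sodium acetate pH 7 with 20 uM heparin, 6 hr at 37 C. ThT 30 uM added, 1 hr ambient; Alexa 594 FP and total fluorescence read at 555/632 nm.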
Sfp PPTase inh: blocks B. subtilis Sfp PPTase activity. AID 1490. actives 3.5% (n = 310,000). Biochemical Sfp PPTase activity, qHTS. Potency, µM, inactives show largest response in the series, negative = inhibition, usual class: inhibitors;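 further: the enzyme is Sfp with the accession as filed and its product quenches rhodamine fluorescence; potency means the concentration at half of the fitted maximal effect; 0% = enzyme reaction without inhibitor and -100% = no enzyme wells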
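Sfp 15 nM + cpd, 15 min RT; start w/ rhodamine-CoA 5 uM, BHQ-2-YbbR 12.5 uM (final); 50 mM Hepes pH 7.6, 10 mM MgCl2, 0.01% NP-40, 0.01% BSA; read 525/598 nm at 0 and 30 min.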
FBPA coupling cs: coupling enzyme interference in Giardia aldolase counter-screen. coupling enzyme system counterscreen, AmpLite Red fluorescence. activity change, negative = inhibition, % at 58.2 µM, hits read low. actives 0.67% (n = 290,000); in the data active means activity change below about -30%
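Counterscreen of the coupled detection system alone, without aldolase: glyceraldehyde-3-phosphate coupling enzymes plus AmpLite Red readout. Compounds at 57.5 uM final, 10 min RT preincubation, 20 min RT reaction, fluorescence 525/598 nm.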
Tau FP inhib: blocks human tau fibril formation measured by polarization | K18 P301L tau heparin fibrillization, Alexa594 FP, 6 h | Potency, µM (titrated, usually from 57.7 µM), inactives show at the highest dose activity, negative = inhibition, hits mostly inhibitors | actives 0.39% (n = 280,000) | AID 1468; further: potency means the concentration at half of the fitted maximal effect; nearly all actives have a fitted effect of over 55% in size
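Human tau K18 […] P301L fragment, 15 uM unlabeled plus 0.24 uM Alexa 594-labeled tau (final), with compound and 20 uM heparin in 100 mM sodium acetate pH 7; 6 hr at 37 C, then Alexa 594 FP read.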
An asterisk follows results filed as active; ? = inconclusive; . = no result given; ! = not active in a repeat; [ ] = remark or other dose. Unless noted, the call rests on the fitted dose curve; in most records, active means well fitted curve in the direction sought with a large enough effect; inconclusive means small, poorly fitted or top-dose-only effect, or another doubt; inactive means no such curve, though single readings can be large; an effect the other way counts as inactive or inconclusive. Unless noted, on the % scale 0 is the no-effect control and ±100 the full control effect.

SMILES	Tau ThT inhib	Tau fluor counter	Sfp PPTase inh	FBPA coupling cs	Tau FP inhib
O=C(N/N=C\c1ccccc1O)c1ccccc1O	-3.8%	-15.1%	-3.3%	-4.1	-4.9%
Cc1cccc(CNc2ncncc2-c2ccc(C(=O)N(C)C)cc2)c1	.	.	1.6%	3.0	.
O=C(Nc1sc2c(c1C(=O)c1ccccc1)CCCC2)c1cccnc1	?	-13.9%	17.2%	0.4	-6.6%
COC(=O)c1c(NC(=O)C2c3ccccc3Oc3ccccc32)sc2c1CCC(C)C2 (stereo not drawn)	-6.0%	-2.0%	.	.	-5.2%
N#Cc1ccccc1NC(=S)NC(=O)c1cccnc1	.	.	50.1µM*	1.2	.
COc1ccc2nc(N3C(=O)CNC3=S)sc2c1	.	-19.1%	-28.7%	2.9	5.4%
C=CCNC(=S)N/N=C/c1ccc(-c2cccc([N+](=O)[O-])c2)o1	2.6%	1.3%	1.2%	5.7	4.4%
COc1ccc(N2C(=O)CC(Sc3n[nH]c(-c4ccccc4)n3)C2=O)cc1 (stereo not drawn)	?	-14.1%	35.5µM*	-0.1	10.3%
CC1CC(C)CN(CCOCCSc2ccc(Cl)cc2)C1 (stereo not drawn)	8.7%	1.2%	56.2µM*	-4.5	-3.9%
CCC1(CC)Cc2ccccc2C2=C(C(=O)N3CCCCC3)C(=O)C(=O)N21	1.9%	6.7%	-5.1%	-34.4*	3.2%
COCCNC(=O)c1cnc2sc(N3CCCCC3)nn2c1=O	0.6%	-1.0%	.	.	10.0%
COC(=O)CCC(NC(=O)c1cc(-c2ccc3c(c2)OCCO3)oc1C)C(=O)OC (stereo not drawn)	-18.4%	-11.0%	35.5µM*	1.4	12.7%
CCC(Sc1ncccc1C(=O)O)C(=O)N1CCOCC1 (stereo not drawn)	-10.9%	-0.7%	50.1µM*	-5.9	-6.2%
COC(=O)c1sc2c(c1C)c(=O)n(-c1ccccc1)c(=O)n2CC(=O)Nc1cccc(C)c1	12.2%	-27.2%	.	.	?
CCOC(C)=O	.	.	12.9%	.	.
CN(C)CCC1(c2ccc(Cl)cc2)Cc2ccccc2C(=O)O1 (stereo not drawn)	.	.	-3.1%	0.4	.
O=C(O)c1cccc(N2C(=O)C3C4C=CC(C4=C(c4ccccc4)c4ccccc4)C3C2=O)c1 (stereo not drawn)	8.6%	-6.0%	35.5µM*	-0.3	-9.6%
O=C(O)Cc1sc(N/N=C\c2ccncc2)nc1-c1ccccc1	?	-26.7%	28.2µM*	3.0	?
COc1ccc(/C=N/NC(=O)C[n+]2ccccc2)c(OC)c1	-1.6%	2.2%	23.8%	-1.0	4.5%
O=C(N=Nc1c(O)[nH]c2ccccc12)c1cc(-c2ccc(F)cc2)n[nH]1	2.24µM*	-16.3%	-9.5%	1.1	-3.0%
CCCc1cc(-c2nc(-c3ccc(Br)cc3)cs2)ccn1	?	-6.8%	?	1.5	2.2%
COc1cccc(-n2c(=O)c3ccccc3n3c(=S)[nH]nc23)c1	.	.	?	0.0	.
CCOC(=O)c1c(N)sc2c(OCC)c(Br)ccc12	?	25.1µM*[quencher]	23.9%	-4.0	-1.4%
COC(=O)CCCC1=CC2=CC(=O)C(C)(OC(=O)c3cccs3)C(=O)C2=CN1Cc1ccccc1 (stereo not drawn)	12.6µM*!	-4.6%[11.6 µM]	13.3%	-13.2	?
Cn1cccc1/C=C1\SC(=S)N(NC(=O)c2ccccc2)C1=O	11.2µM*	?	-22.4%	0.5	1.5%
SMILES	Tau ThT inhib	Tau fluor counter	Sfp PPTase inh	FBPA coupling cs	Tau FP inhib
Cc1cccc2sc(N(CCCN(C)C)C(=O)c3nc4ccccc4s3)nc12	-4.4%	-6.0%	79.4µM*	-0.2	-0.3%
COc1ccc(-c2cn3c(C)c(C(=O)Nc4ccncc4)sc3n2)cc1	?	-23.6%	44.7µM*	-17.7	-1.4%
COc1ccc(NC(=O)CCn2nc(-c3ccccc3OC)c3c(C)cc(C)nc32)cc1	-17.5%	-17.6%	.	.	6.4%
COc1ccc(C2CC(=O)N3CN(c4ccc(C)c(Cl)c4)CSC3=C2C#N)cc1 (stereo not drawn)	31.6µM*	-16.7%	2.82µM*	-35.6*	?
O=C(C[n+]1cc(-c2ccc(Cl)cc2)n2c1CCC2)N1c2ccccc2Sc2ccccc21	?	-6.6%	?	2.5	10.2%
O=C1C2ON(c3ccc(Cl)cc3)C(c3ccco3)C2C(=O)N1c1ccccc1 (stereo not drawn)	-0.5%	-6.0%	31.6µM*	-7.0	-2.8%
COc1cccc(-c2nnc(SCC(=O)N(C)C3CCCCC3)o2)c1	-7.9%	-8.0%	.	.	9.4%
O=C(Nc1ccc(N2CCOCC2)cc1)c1ccc([N+](=O)[O-])cc1	2.82µM*	-19.2%	-7.6%	-4.8	1.3%
COc1ccccc1CNC(=O)c1c[nH]c2ccc(S(=O)(=O)Nc3cc(C)cc(C)c3)cc2c1=O	4.1%	?	.	.	8.91µM*
COc1cccc(NC(=O)C(NCCC(C)C)c2ccccc2)c1 (stereo not drawn)	-14.3%	-20.6%	-0.6%	-0.5	-1.8%
Cc1ccc(NC(CNS(=O)(=O)c2ccc(Cl)cc2)c2ccccc2)cc1 (stereo not drawn)	1.0%	4.47µM*[quencher]	11.6%	1.5	7.1%
CCOc1ccc(NC(=O)Cn2c(=O)n(Cc3ccco3)c(=O)c3ccc(C(=O)NC4CCCC4)cc32)cc1	2.4%	?	.	.	15.8µM*
CC(C)(C)C(=O)NNC(=O)c1cnccn1	-2.7%	-0.4%	79.4µM*	2.4	-0.3%
COc1ccc(N(CC(=O)Nc2ccc(C)c(C)c2)S(=O)(=O)c2ccc(C)cc2)cc1OC	13.1%	?	.	.	-3.3%
O=C(/C=C/c1ccc(-c2ccccc2[N+](=O)[O-])o1)c1ccc(Br)cc1	7.94µM*	?	-1.1%	-14.4	-5.3%
O[C@@H](c1ccccc1)C1CCN(CCc2ccccc2)CC1	-5.9%	-5.6%	5.8%	5.2	-0.6%
O=C1/C(=C/Nc2ccc3c(c2)OCO3)CCc2ccccc21	1.58µM*	7.94µM*[quencher]	35.5µM*	-40.0*	?
CCc1ccc(Nc2n[n+](-c3ccccc3)c(-c3ccc(OCc4ccccc4)cc3)s2)cc1	.	.	-7.1%	-1.2	.
C[C@H]1/C=C\CC(=O)OC[C@H](C)C(=O)N2CCC[C@@H]2C(=O)OC1	-0.7%[11.5 µM]	-3.0%[11.6 µM]	13.2%	1.8	-1.5%[11.6 µM]
COc1ccc(-c2nc3c(c4c2C[C@H](c2ccccc2)OC4)CN(S(=O)(=O)c2ccc(NC(C)=O)cc2)CC3)c(C)c1	2.1%[11.5 µM]	-6.1%[11.6 µM]	8.1%	3.4	-5.7%[11.6 µM]
COc1ccc(CNCCC(c2ccc3c(c2)OCO3)c2ccccc2OC)cc1 (stereo not drawn)	-8.1%	0.4%	.	.	-4.3%
CCC1CN(C(=O)N2CCC(C(=O)NCCN(CC)CC)CC2)c2ccccc2O1 (stereo not drawn)	-16.4%	-25.2%	.	.	-0.2%
Cc1c(Cc2ccc3c(c2)OCO3)sc(NC(=O)c2cccc3ccccc23)c1C(N)=O	?	?	35.5µM*	-0.8	?
Cc1ccc(CNC(=O)Cn2ccc3cc(S(=O)(=O)N4CCCC4)ccc32)o1	.	.	50.1µM*	2.4	.
O=C(Nc1ccc(N2CCOCC2)cc1)c1ccc2nc(-c3ccco3)c(-c3ccco3)nc2c1	2.51µM*	?	-8.0%	-3.1	-6.2%
CC(=O)Nc1sc2c(c1C(c1ccccn1)N1CCN(C)CC1)CCCC2 (stereo not drawn)	-10.7%	-9.3%	-6.1%	-0.3	-10.1%
CCOc1ccccc1N(C)C(=O)Cn1cnc2onc(-c3ccc(F)cc3)c2c1=O	-7.2%	-23.4%	.	.	?
CC(=O)c1coc2c1cc(O)c1ccccc12	?	-18.8%	5.3%	-33.4*	7.2%
